According to PubChem BioAssay AID1159580 (chemical genetic matrix, 2015):
Screen size: about 5,500 compounds; about 2,000 (36%) were called active. Another 18% or so got no clear call; they are omitted. Cut-off read from the data, not from the text of the source: active = normalized growth mostly below about 0.91 (no sharp cut-off); inconclusive = no clear call, values can overlap the other calls; inactive = mostly above about 0.92. Some of the results follow.

Test: chemical genetic growth profiling, strain panel (AID 1159580);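 note: tested at 20 µM; growth read once vehicle control cultures reached saturation at 30 °C; 1 = growth at the plate median or of vehicle wells; lower values mean less growth of the strain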
Conditions: S. cerevisiae deletion strains, growth OD
[1] = locus YHR030C, strain SLT2, active compounds read low
[2] = locus YJL187C, strain SWE1, active compounds read low

Measured: normalized growth

O=C(O)/C=C/c1ccccc1
active: [1] 0.834 | locus YHR079C, strain IRE1, active compounds read low 0.838 | locus YJL095W, strain BCK1, active compounds read low 0.862 | locus YJR066W, strain TOR1, active compounds read low 0.801 | locus YLR113W, strain HOG1, active compounds read low 0.722 | locus YNL183C, strain NPR1, active compounds read low 0.786 | locus YOR231W, strain MKK1, active compounds read low 0.823 | locus YPL256C, strain CLN2, active compounds read low 0.742

O=C(N/N=C\C=C\c1ccccc1)c1ccccc1-n1cccc1
inactive: locus YAL013W, strain DEP1, active compounds read low 0.96 | locus YBR229C, strain ROT2, active compounds read low 0.979 | locus YDL101C, strain DUN1, active compounds read low 0.993 | locus YDR150W, strain NUM1, active compounds read low 0.996 | locus YEL061C, strain CIN8, active compounds read low 1 | locus YGR078C, strain PAC10, active compounds read low 0.988 | [1] 0.925 | locus YHR087W, strain rtc3, active compounds read low 0.93 | [2] 0.976 | locus YJR043C, strain POL32, active compounds read low 1.01 | locus YJR075W, strain HOC1, active compounds read low 0.997 | locus YLR039C, strain RIC1, active compounds read low 0.87 | locus YLR058C, strain SHM2 (second series), active compounds read low 0.97 | locus YLR085C, strain ARP6, active compounds read low 0.836 | locus YLR262C, strain YPT6, active compounds read low 0.833 | locus YML094W, strain GIM5, active compounds read low 0.939 | locus YMR219W, strain ESC1, active compounds read low 0.99 | locus YMR263W, strain SAP30, active compounds read low 0.973 | locus YMR307W, strain GAS1, active compounds read low 0.713 | locus YNL128W, strain TEP1, active compounds read low 0.987 | locus YNL153C, strain GIM3, active compounds read low 1 | locus YNL298W, strain CLA4 (second series), active compounds read low 0.928 | locus YNL322C, strain KRE1, active compounds read low 0.996 | locus YNR030W, strain Alg12, active compounds read low 0.906 | locus YPL055C, strain LGE1, active compounds read low 0.899 | locus YPL241C, strain CIN2, active compounds read low 0.948 | locus YPR135W, strain CTF4, active compounds read low 0.795

COc1cccc(/C=C/C(=O)O)c1C(C)C
inactive: locus YAL021C, strain ccr4, active compounds read low 0.952 | locus YAL026C, strain drs2, active compounds read low 0.983 | locus YAL030W, strain snc1, active compounds read low 0.978 | locus YBL061C, strain skt5, active compounds read low 0.973 | locus YBR009C, strain hhf1, active compounds read low 1.01 | locus YBR023C, strain chs3, active compounds read low 0.973 | locus YBR171W, strain sec66, active compounds read low 0.969 | locus YBR231C, strain swc5, active compounds read low 0.976 | locus YBR279W, strain paf1, active compounds read low 0.995 | locus YCL011C, strain gbp2, active compounds read low 0.999 | locus YCL016C, strain dcc1, active compounds read low 0.982 | locus YCL069W, strain vba3, active compounds read low 0.982 | locus YCR088W, strain abp1, active compounds read low 0.977 | locus YDL005C, strain med2, active compounds read low 0.96 | locus YDL040C, strain nat1, active compounds read low 0.988 | locus YDR001C, strain nth1, active compounds read low 0.983 | locus YDR069C, strain doa4, active compounds read low 0.97 | locus YDR137W, strain rgp1, active compounds read low 0.992 | locus YDR159W, strain sac3, active compounds read low 0.917 | locus YDR195W, strain ref2 0.96 | locus YDR297W, strain sur2, active compounds read low 0.973 | locus YDR334W, strain swr1, active compounds read low 0.983 | locus YDR335W, strain msn5, active compounds read low 0.994 | locus YDR392W, strain spt3, active compounds read low 0.961 | locus YEL003W, strain gim4, active compounds read low 0.994 | locus YEL037C, strain rad23, active compounds read low 0.985 | locus YEL061C, strain CIN8 (second series), active compounds read low 1 | locus YER015W, strain faa2, active compounds read low 0.977 | locus YER016W, strain bim1, active compounds read low 0.981 | locus YER111C, strain swi4, active compounds read low 0.976 | locus YER155C, strain BEM2 (second series), active compounds read low 0.967 | locus YFR010W, strain ubp6, active compounds read low 0.99 | locus YGL167C, strain pmr1, active compounds read low 0.978 | locus YGL173C, strain kem1, active compounds read low 0.991 | locus YGL227W, strain vid30, active compounds read low 0.985 | locus YGL240W, strain doc1, active compounds read low 0.984 | locus YGL253W, strain hxk2, active compounds read low 0.98 | locus YHR013C, strain ard1, active compounds read low 0.957 | locus YHR027C, strain rpn1, active compounds read low 0.995 | locus YHR142W, strain chs7, active compounds read low 0.996 | locus YJL092W, strain hpr5, active compounds read low 0.983 | locus YJL095W, strain BCK1 (second series), active compounds read low 0.974 | locus YJL115W, strain asf1, active compounds read low 0.972 | locus YJL129C, strain trk1, active compounds read low 0.973 | locus YJL154C, strain vps35, active compounds read low 0.983 | locus YJL164C, strain tpk1, active compounds read low 0.985 | locus YJL166W, strain qcr8, active compounds read low 0.982 | [2] 0.998 | locus YKL160W, strain elf1, active compounds read low 0.987 | locus YKR026C, strain gcn3, active compounds read low 0.982 | locus YKR091W, strain srl3, active compounds read low 0.999 | locus YLL001W, strain dnm1, active compounds read low 0.988 | locus YLL026W, active compounds read low 0.972 | locus YLL041C, strain sdh2, active compounds read low 0.971 | locus YLR027C, strain aat2, active compounds read low 0.989 | locus YLR221C, strain rsa3, active compounds read low 0.999 | locus YLR258W, strain gsy2, active compounds read low 0.986 | locus YLR262C, strain YPT6 (second series), active compounds read low 1.03 | locus YLR320W, strain mms22, active compounds read low 0.975 | locus YLR342W, strain FKS1, active compounds read low 0.982 | locus YLR357W, strain rsc2, active compounds read low 0.945 | locus YLR370C, strain arc18, active compounds read low 0.993 | locus YLR384C, strain iki3, active compounds read low 0.989 | locus YML120C, strain ndi1, active compounds read low 0.979 | locus YMR058W, strain fet3, active compounds read low 0.976 | locus YMR125W, strain sto1, active compounds read low 0.988 | locus YMR129W, active compounds read low 0.99 | locus YMR205C, strain PFK2, active compounds read low 0.937 | locus YMR231W, strain pep5, active compounds read low 0.977 | locus YNL071W, strain lat1, active compounds read low 0.982 | locus YNL209W, strain ssb2, active compounds read low 1.01 | locus YNL248C, strain rpa49, active compounds read low 0.988 | locus YNL322C, strain KRE1 (second series), active compounds read low 0.951 | locus YNR049C, strain mso1, active compounds read low 0.967 | locus YOR001W, strain rrp6, active compounds read low 0.998 | locus YOR070C, strain gyp1, active compounds read low 0.999 | locus YOR080W, strain dia2, active compounds read low 0.994 | locus YOR083W, strain WHI5, active compounds read low 0.981 | locus YOR106W, strain vam3, active compounds read low 1.01 | locus YOR265W, strain rbl2, active compounds read low 0.973 | locus YOR270C, strain vph1, active compounds read low 1.02 | locus YOR290C, strain snf2, active compounds read low 0.98 | locus YPL051W, strain arl3, active compounds read low 0.996 | locus YPL078C, strain atp4, active compounds read low 1.01 | locus YPL106C, strain sse1, active compounds read low 0.929 | locus YPL240C, strain hsp82, active compounds read low 0.976
